The values that follow come from PubChem BioAssay (Tox21).

Records with an inconclusive call do not appear. Some compounds were tested as several samples or in several runs, with calls that do not always agree. The source made the active and inactive calls. Unless noted, the call rests on the fitted dose curve; in most records, active means well fitted curve in the direction sought with a large enough effect in the repeat runs; inconclusive means weak or mixed curves; inactive means no such curve, though single readings can be large; an effect the other way counts as inactive or inconclusive.

Experiment [1] can be described thus: qHTS assay to identify small molecule antagonists of the thyroid receptor (TR) signaling pathway (AID 743065). Further: series mostly up to about 70 µM; nearly all actives have a fitted effect of over 55% in size. A digest of the protocol:
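GH3.TRE-Luc rat pituitary cells (two TREs driving luciferase) were dosed with compound, then stimulated with 1 nM T3 (final) for 23.5 h at 37 C. ONE-Glo luminescence was the read-out, with CellTiter-Fluor fluorescence as the cytotoxicity counter-screen.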
Background: In qHTS, concentration-response curves come from the screen itself.

For experiment [2], the system named is thyroid hormone receptor (rat, GH3 cells). The experiment can be described thus: qHTS assay to identify small molecule agonists of the thyroid receptor (TR) signaling pathway (AID 743066; calls by dose curve).
The target in experiment [3] is Estrogen receptor (Homo sapiens) (UniProt P03372). The experiment is described as follows: qHTS assay to identify small molecule antagonists of the estrogen receptor alpha (ER-alpha) signaling pathway (AID 743069; active means well fitted curve in the direction sought with a large enough effect in the signal ratio in the repeat runs, not every such curve was filed as active; the % refers to the signal ratio). In short, it runs like this:
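HEK293 ER-alpha-UAS-bla GripTite cells, held overnight in 2% charcoal-stripped FBS, 5,000 cells/well, preincubated 4 h, then compound plus 17beta-estradiol for 18 h at 37C. Beta-lactamase read by LiveBLAzer B/G FRET substrate, 2 h at room temperature.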

Experiment [4] in a line: qHTS assay to identify small molecule antagonists of the estrogen receptor alpha (ER-alpha) signaling pathway - cell viability counter screen (AID 743074; calls by dose curve;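 further: HEK293 cells carrying ER-alpha-UAS-bla reporter stimulated with 17beta-estradiol; nearly all actives have a fitted effect of over 45% in size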).
Experiment [5] deals with Estrogen receptor (Homo sapiens) (UniProt P03372). The experiment is described as follows: qHTS assay to identify small molecule agonists of the estrogen receptor alpha (ER-alpha) signaling pathway (AID 743075; calls by dose curve).
Sequence of Estrogen receptor (Homo sapiens) (P03372 whole entry, looked up): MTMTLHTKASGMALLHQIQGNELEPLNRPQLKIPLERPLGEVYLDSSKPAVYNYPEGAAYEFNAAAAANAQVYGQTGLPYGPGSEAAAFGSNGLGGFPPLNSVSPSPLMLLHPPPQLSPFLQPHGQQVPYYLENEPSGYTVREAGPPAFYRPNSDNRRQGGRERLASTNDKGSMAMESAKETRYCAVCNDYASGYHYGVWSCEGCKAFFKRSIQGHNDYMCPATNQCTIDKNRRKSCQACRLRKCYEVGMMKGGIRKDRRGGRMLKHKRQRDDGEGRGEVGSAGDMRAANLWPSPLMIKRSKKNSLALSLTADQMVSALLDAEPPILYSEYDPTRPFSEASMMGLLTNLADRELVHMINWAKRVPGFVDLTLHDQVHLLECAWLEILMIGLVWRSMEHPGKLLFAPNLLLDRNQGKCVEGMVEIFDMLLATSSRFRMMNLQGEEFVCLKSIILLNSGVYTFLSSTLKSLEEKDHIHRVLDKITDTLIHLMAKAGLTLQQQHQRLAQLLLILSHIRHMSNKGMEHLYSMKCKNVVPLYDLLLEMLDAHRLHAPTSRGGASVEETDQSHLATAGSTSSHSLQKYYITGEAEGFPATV
Experiment [6] has the same target. The experiment can be described thus: qHTS assay to identify small molecule agonists of the estrogen receptor alpha (ER-alpha) signaling pathway using the BG1 cell line (AID 743079). Further: nearly all actives have a fitted effect of over 20% in size. Further: potency means the concentration at half of the fitted maximal effect.
Experiment [7] in a line: qHTS assay to identify small molecule antagonists of the estrogen receptor alpha (ER-alpha) signaling pathway using the BG1 cell line (AID 743080; calls by dose curve;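 further: BG1 cells stimulated with 17beta-estradiol alongside compound; series mostly up to about 70 µM; nearly all actives have a fitted effect of over 25% in size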). A digest of the protocol:
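Luminescence from a 4×ERE-luciferase reporter in BG1-Luc-4E2 cells served as read-out. Cells, pre-cultured 5 days in stripped-serum phenol-red-free medium, were exposed to compound with 17beta-estradiol co-stimulation for 21.5 h at 37 C.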

A short description of experiment [8]: qHTS assay to identify small molecule antagonists of the estrogen receptor alpha (ER-alpha) signaling pathway using the BG1 cell line - cell viability counter screen (AID 743081).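 Further: compound given together with 17beta-estradiol as the ER stimulus; series mostly up to about 70 µM; nearly all actives have a fitted effect of over 45% in size.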
The target of experiment [9] is Aromatase (Homo sapiens) (UniProt P11511). The experiment can be described thus: qHTS assay to identify aromatase inhibitors (AID 743083). Further: series mostly up to about 70 µM; nearly all actives have a fitted effect of over 55% in size.
Sequence of Aromatase (Homo sapiens) (P11511 whole entry, looked up): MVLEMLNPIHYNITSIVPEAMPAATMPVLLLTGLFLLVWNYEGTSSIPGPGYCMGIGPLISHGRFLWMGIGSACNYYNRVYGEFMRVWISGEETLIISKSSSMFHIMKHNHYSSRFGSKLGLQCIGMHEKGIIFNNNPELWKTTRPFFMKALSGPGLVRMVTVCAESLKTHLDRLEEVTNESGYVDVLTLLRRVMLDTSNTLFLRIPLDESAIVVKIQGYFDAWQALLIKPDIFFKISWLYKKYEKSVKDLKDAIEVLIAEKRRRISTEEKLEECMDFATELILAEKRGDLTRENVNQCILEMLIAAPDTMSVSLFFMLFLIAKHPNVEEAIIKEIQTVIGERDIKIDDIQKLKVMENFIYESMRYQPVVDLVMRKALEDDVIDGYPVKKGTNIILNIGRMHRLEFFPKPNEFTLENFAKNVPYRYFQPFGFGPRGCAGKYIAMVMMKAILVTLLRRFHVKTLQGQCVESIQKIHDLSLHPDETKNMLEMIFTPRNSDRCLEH
Experiment [10] can be described thus: qHTS assay to identify aromatase inhibitors - cell viability counter screen (AID 743084).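 Further: cells stimulated with testosterone during compound exposure; nearly all actives have a fitted effect of over 55% in size.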
Experiment [11] addresses Aryl hydrocarbon receptor (Homo sapiens) (UniProt P35869). The experiment can be described thus: qHTS assay to identify small molecule that activate the aryl hydrocarbon receptor (AhR) signaling pathway (AID 743085).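 Further: HG2L7.5c1 human HepG2 liver cells with stably integrated DRE-driven firefly reporter; series mostly up to about 70 µM; nearly all actives have a fitted effect of over 15% in size.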 A digest of the protocol:
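Stably transfected human liver carcinoma cells (HG2L7.5c1; 20 DRE-firefly luciferase) were incubated 5 h, dosed, and kept 24 h at 37C. Agonism was scored from increased luciferase luminescence.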

The target of experiment [12] is Peroxisome proliferator-activated receptor gamma (Homo sapiens) (UniProt P37231). The experiment is described as follows: qHTS assay to identify small molecule agonists of the peroxisome proliferator-activated receptor gamma (PPARg) signaling pathway (AID 743094; active means well fitted activation curve with a large enough effect in the signal ratio in the repeat runs, not every such curve was filed as active; the % refers to the signal ratio). A digest of the protocol: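 Compounds dissolved in DMSO were added to PPARg UAS-bla HEK293H cells for 17 h at 37C, and reporter expression was quantified by fluorescence intensity after 1 h with LiveBLAzer B/G FRET substrate.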
Sequence of Peroxisome proliferator-activated receptor gamma (Homo sapiens) (P37231 whole entry, looked up): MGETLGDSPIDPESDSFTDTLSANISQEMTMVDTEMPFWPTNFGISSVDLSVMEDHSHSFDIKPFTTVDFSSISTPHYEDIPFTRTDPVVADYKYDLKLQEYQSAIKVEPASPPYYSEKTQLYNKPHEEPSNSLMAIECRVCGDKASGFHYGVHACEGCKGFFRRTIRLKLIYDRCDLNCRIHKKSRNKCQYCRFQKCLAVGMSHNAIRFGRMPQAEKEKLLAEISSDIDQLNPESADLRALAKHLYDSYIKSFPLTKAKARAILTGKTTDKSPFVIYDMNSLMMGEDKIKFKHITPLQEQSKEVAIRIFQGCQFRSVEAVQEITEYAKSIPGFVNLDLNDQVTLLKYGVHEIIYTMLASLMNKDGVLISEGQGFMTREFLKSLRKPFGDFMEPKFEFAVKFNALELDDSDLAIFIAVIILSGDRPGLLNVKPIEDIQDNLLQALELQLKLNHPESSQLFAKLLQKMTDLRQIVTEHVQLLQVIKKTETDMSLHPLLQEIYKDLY

Experiment [13] in a line: qHTS assay for small molecule agonists of the antioxidant response element (ARE) signaling pathway (AID 743202; active means well fitted activation curve with a large enough effect in the signal ratio in the repeat runs, not every such curve was filed as active; the % refers to the signal ratio). A digest of the protocol: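 ARE-bla HepG2 cells (beta-lactamase reporter under the antioxidant response element), plated 5 hours, then exposed to compounds 16 hours at 37 C. LiveBLAzer B/G FRET substrate added for 2 hours at room temperature; fluorescence intensity read.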

A short description of experiment [14]: qHTS assay for small molecule agonists of the antioxidant response element (ARE) signaling pathway - cell viability counter screen (AID 743203; calls by dose curve; further: nearly all actives have a fitted effect of over 55% in size). A digest of the protocol: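 Following 16 hrs of compound treatment at 37C, HepG2 cells with an ARE-controlled beta-lactamase gene were lysed with CellTiter-Glo. Luminescence was read after 30 min at room temperature.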

Experiment [15] is described as follows: qHTS assay for small molecule activators of the heat shock response signaling pathway - cell viability counter screen (AID 743209). Further: nearly all actives have a fitted effect of over 50% in size. A digest of the protocol: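 Readout: CellTiter-Glo luminescence, 30 min at room temperature. System: HSE-bla HeLa cells, 1500/well, plated overnight. Treatment: compounds in DMSO, 5 h at 37 C.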
The nature of experiment [16]: qHTS assay for small molecule activators of the heat shock response signaling pathway (AID 743210; active means well fitted activation curve with a large enough effect in the signal ratio in the repeat runs, with a control signal flat, not every such curve was filed as active; the % refers to the signal ratio; further: series mostly up to about 63 µM). In short, it runs like this:
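HSE-bla HeLa cells (beta-lactamase reporter under heat shock response elements), plated overnight, then exposed to compounds 5 h at 37 C; LiveBLAzer B/G FRET substrate added, 2.5 h at room temperature, fluorescence intensity read.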

Experiment [17] is described as follows: qHTS assay to identify small molecule agonists of the peroxisome proliferator-activated receptor delta (PPARd) signaling pathway - cell viability counter screen (AID 743211). Further: nearly all actives have a fitted effect of over 55% in size. A digest of the protocol:
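In the same wells used for beta-lactamase reporter measurement, cytotoxicity is scored by CellTiter-Glo. HEK293H PPARd-bla cells receive compound for 17 h at 37C following a 5 h settling period.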

Experiment [18] addresses Peroxisome proliferator-activated receptor gamma (Homo sapiens) (UniProt P37231). The experiment can be described thus: qHTS assay to identify small molecule antagonists of the peroxisome proliferator-activated receptor gamma (PPARg) signaling pathway (AID 743191; calls by dose curve; further: series mostly up to about 63 µM; nearly all actives have a fitted effect of over 30% in size). A digest of the protocol: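 GeneBLAzer PPARg UAS-bla HEK293H cells, 5 h post-plating, exposed to compounds 17 h at 37C. LiveBLAzer B/G FRET substrate added for 1 h at room temperature; beta-lactamase reporter read by fluorescence intensity.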

Experiment [19] can be described thus: qHTS assay to identify small molecule antagonists of the peroxisome proliferator-activated receptor gamma (PPARg) signaling pathway - cell viability counter screen (AID 743194). Further: nearly all actives have a fitted effect of over 55% in size. In short, it runs like this:
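Cytotoxicity counter screen in PPARg-bla HEK293H cells, same wells as reporter assay. Compounds plus 50 nM rosiglitazone (final) for 17 h at 37 C, then viability read by CellTiter-Glo luminescence.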

Experiment [20] can be described thus: qHTS assay to identify small molecule that activate the aryl hydrocarbon receptor (AhR) signaling pathway - cell viability counter screen (AID 743086).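 Further: HepG2 liver cells carrying the AhR DRE luciferase reporter; series mostly up to about 70 µM; nearly all actives have a fitted effect of over 45% in size.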 A digest of the protocol:
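HepG2-AhR-luc (HG2L7.5c1) cells, 4000/well, treated 24 h at 37 C with compound; viability measured as CellTiter-Fluor fluorescence after 30 min in the same wells as the luciferase read.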
On the % scale 0 is the no-effect control and ±100 the full control effect.

Sequence of Aryl hydrocarbon receptor (Homo sapiens) (P35869 whole entry, looked up): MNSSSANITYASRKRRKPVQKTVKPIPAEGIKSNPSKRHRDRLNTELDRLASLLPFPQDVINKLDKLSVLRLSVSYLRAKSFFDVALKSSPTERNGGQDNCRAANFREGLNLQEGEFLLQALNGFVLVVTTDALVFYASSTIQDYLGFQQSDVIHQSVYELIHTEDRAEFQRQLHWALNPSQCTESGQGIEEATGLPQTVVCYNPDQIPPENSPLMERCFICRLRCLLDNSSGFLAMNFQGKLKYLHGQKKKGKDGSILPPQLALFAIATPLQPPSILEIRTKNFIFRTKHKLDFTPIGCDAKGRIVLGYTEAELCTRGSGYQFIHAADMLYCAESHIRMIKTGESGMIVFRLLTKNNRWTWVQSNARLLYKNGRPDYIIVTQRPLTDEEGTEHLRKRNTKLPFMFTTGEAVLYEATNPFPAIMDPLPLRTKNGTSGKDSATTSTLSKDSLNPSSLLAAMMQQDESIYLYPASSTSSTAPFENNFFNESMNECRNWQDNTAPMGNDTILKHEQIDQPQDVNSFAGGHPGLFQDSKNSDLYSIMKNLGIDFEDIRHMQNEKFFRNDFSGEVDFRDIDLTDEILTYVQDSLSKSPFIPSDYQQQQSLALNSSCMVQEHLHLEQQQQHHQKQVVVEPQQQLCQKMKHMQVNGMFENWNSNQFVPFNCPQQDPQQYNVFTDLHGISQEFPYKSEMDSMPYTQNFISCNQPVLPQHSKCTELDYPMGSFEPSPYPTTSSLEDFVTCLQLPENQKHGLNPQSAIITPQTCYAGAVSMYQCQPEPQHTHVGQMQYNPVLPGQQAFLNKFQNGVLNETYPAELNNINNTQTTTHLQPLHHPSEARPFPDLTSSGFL

For the molecule `CC[C@@]1(c2ccccc2)NC(=O)N(C)C1=O`, the Potency entry in experiment [1], in experiment [2], in experiment [4], in [5], in [6] and in [7] was “inactive” in each case. The Potency entry in [9], in experiment [11], in experiment [13] and in experiment [15] was “inactive” throughout. Besides, the molecule was classed as inactive in experiment [3], in [8], in experiment [10], in experiment [12], in experiment [14] and in experiment [16]. Moreover, the result in [17] was inactive.
In the case of `C[C@@H]1NC(=O)[C@@H](N)CNC(=O)[C@H](C2CCNC(N)=N2)NC(=O)/C(=C/NC(N)=O)NC(=O)[C@H](CNC(=O)C[C@@H](N)CCCN)NC1=O` (some centres undefined), the Potency result in experiment [1], in experiment [2], in experiment [4], in experiment [5], in experiment [7] and in [9] was “inactive” throughout. Besides, the molecule was classed as inactive in [3], in [8], in [10] and in [12]. In addition, in experiment [6], the Potency was 29.8 µM (active) and inactive. Further, in experiment [18], the ratio activity, negative = inhibition is 0.698% [at 0.55 µM] (inactive). The activity change, negative = cytotoxicity in experiment [19] was 14.8% [at 0.55 µM] (inactive); in [15], -24.2% [at 0.55 µM] (inactive). Besides, the activation in experiment [13] was 11.7% [at 0.756 µM] (inactive); in [16], -0.65% [at 0.55 µM] (inactive). Also, the viability change, negative = cytotoxic in experiment [14] was 6.23% [at 0.756 µM] (inactive).
Take `CCOC(=O)[C@H](CCc1ccccc1)N[C@H]1CS[C@H](c2cccs2)CN(CC(=O)O)C1=O`: the Potency result in experiment [1], in experiment [2], in experiment [4], in experiment [5], in experiment [6] and in experiment [7] was “inactive” in each case. Further, the Potency result in experiment [9], in [11], in experiment [13] and in experiment [15] was “inactive” each time. Also, the call in experiment [3], in [8], in experiment [10], in [20], in experiment [12] and in experiment [16] was inactive.
For the molecule `CCCCCCCOC(C)=O`, the Potency entry in [1], in experiment [2], in experiment [4], in [5], in [7] and in experiment [9] was “inactive” throughout. In addition, the Potency entry in [13] was “inactive”. In addition, the result in [3], in experiment [8], in experiment [10], in experiment [12], in experiment [18] and in experiment [19] was inactive. Also, the call in [16] and in [17] was inactive. Besides, the Potency in [6] was 48.6 µM (active).
As to `CC1=C(O)C(=O)CO1`, the Potency entry in experiment [1], in experiment [2], in experiment [4], in experiment [5], in [6] and in experiment [7] was “inactive” in each case. In addition, the Potency result in experiment [9], in experiment [11] and in experiment [15] was “inactive” each time. Further, the outcome in experiment [3], in experiment [8], in [10], in experiment [20], in [12] and in experiment [19] was inactive. Further, the call in [14], in [16] and in [17] was inactive.
Consider `CCCCCCCCCCCCCC(=O)OCC`, for which the Potency entry in [1], in experiment [2], in experiment [4], in experiment [5], in [6] and in [7] was “inactive” in each case. Besides, the Potency result in experiment [9] is “inactive”. The call in [3], in experiment [8], in experiment [10], in experiment [12], in experiment [14] and in [16] was inactive. Besides, the molecule was called inactive in experiment [17].
For `C/C=C(\C)C(=O)OC/C=C(\C)CCC=C(C)C`, the Potency entry in experiment [1], in [2], in experiment [4], in experiment [5], in [6] and in [7] was “inactive” in each case. Also, the Potency result in [9], in [11], in [13] and in experiment [15] was “inactive” each time. In addition, the molecule was called inactive in [3], in experiment [8], in experiment [10], in experiment [12], in experiment [18] and in experiment [19]. Besides, the result in experiment [17] was inactive.
Regarding `CCCC(=O)C(CC)Sc1ccoc1C` (centres undefined), the Potency entry in experiment [1], in [2], in experiment [4], in [5], in [6] and in experiment [7] was “inactive” each time. Further, the Potency result in experiment [9], in experiment [11], in experiment [13] and in experiment [15] was “inactive” each time. Moreover, the molecule was classed as inactive in [3], in experiment [8], in experiment [10], in experiment [12], in experiment [18] and in experiment [19]. In addition, the result in experiment [14], in experiment [16] and in [17] was inactive.
